A number with no mark means an inactive call.

The nature of this test: PSAC antagonists in infected red cells, primary screen, cell-based, P. falciparum Indochina, OD700, 18 h (AID 1157). Conditions: P. falciparum Indochina infected erythrocytes, osmotic lysis OD700, 18 h; higher = more signal, called active from +8 up or from −8 down.
As to `COc1ccc([Si](C)(C)[C@H]2[C@H](CC(=O)N3Cc4ccccc4C[C@H]3CO)O[C@@]3(C(=O)N(Cc4cccc(N5C(=O)c6cccc7cccc5c67)c4)c4ccccc43)[C@@H]2C)cc1`, the z-score was 0.793.

For `CN1C(=O)C2C(C1=O)C1C=C(c3ccc(CO)cc3)C2C(c2cccs2)N1C` (centres undefined), the z-score is 0.699.

Turning to `CC(C)CNC(=O)[C@@]1(C)c2ccccc2C(=O)N(Cc2cc(F)cc(C(F)(F)F)c2)[C@H]1c1ccc(CO)cc1`, the z-score was 0.253.

As to `COc1ccc([Si](C)(C)[C@H]2[C@H](CCO)O[C@@]3(C(=O)N(Cc4ccc(N5CCOC5=O)cc4)c4ccccc43)[C@@H]2C)cc1`, the z-score is 6.38.

Take `CCCC=C(CCC)[C@@H](NC(=O)c1ccco1)c1ccc(C(=O)OC)cc1`: the z-score is 1.11.

Take `CO[C@H]1O[C@H](CO)[C@@H](OC(=O)Nc2ccc(C(F)(F)F)cc2)[C@H](OC(=O)Nc2ccccc2-c2ccccc2)[C@@H]1OC(=O)Nc1ccccc1-c1ccccc1`: the z-score is 0.817.

As to `CC[C@H](C)C(=O)O[C@H]1CC[C@]2(C)C3=C(CCC2C1(C)C)[C@]1(C)CC[C@H]([C@H](C)CCCC(C)C)[C@@]1(C)CC3` (some centres undefined), the z-score is -0.136.

As for `COCCn1c(C(=O)N2CCCC2)cc2c1C[C@H]1CN(C(=O)c3ccccc3)[C@@](Cc3ccccc3)(C(=O)OC)[C@@H]21`, the z-score is 1.01.

`C[C@]1(C(=O)NCC(F)(F)F)c2ccccc2C(=O)N(Cc2ccc(OC(F)(F)F)cc2)[C@H]1c1ccc(CO)cc1`: the z-score was 0.451.

For the origin of these results see PubChem BioAssay.
